# From PubChem
# Cav3 T inh = Cav3.2 calcium influx blockers – cell-based, Fluo-4 calcium fluorescence, FDSS, MLSMR library, primary screen; actives 4% (n = 100,000); B-score at 10 µM; Voltage-dependent T-type calcium channel subunit alpha-1H (Homo sapiens), O95180; Cav3.2-expressing cells; stronger effect = lower value;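 active = single-dose well whose peak fluorescence ratio is a statistical outlier from its plate by either plate-standardised score or position-corrected B-score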
# CYP2C9 activ = human CYP2C9 activators, primary screen, biochemical, luminescence | Cytochrome P450 2C9 (Homo sapiens), P11712 | recombinant CYP2C9, luciferin-H conversion; stronger effect = higher value; factor 1 = untreated enzyme, 0 = blocked | activation factor at 5 µM | actives 1.4% (n = 96,000);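 active = activation factor of 2 or more for CYP2C9 at a 5 µM dose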;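 note: 0 = sulfaphenazole-blocked wells and 1 = vehicle-only wells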
# Target sequence (P11712 whole entry, looked up): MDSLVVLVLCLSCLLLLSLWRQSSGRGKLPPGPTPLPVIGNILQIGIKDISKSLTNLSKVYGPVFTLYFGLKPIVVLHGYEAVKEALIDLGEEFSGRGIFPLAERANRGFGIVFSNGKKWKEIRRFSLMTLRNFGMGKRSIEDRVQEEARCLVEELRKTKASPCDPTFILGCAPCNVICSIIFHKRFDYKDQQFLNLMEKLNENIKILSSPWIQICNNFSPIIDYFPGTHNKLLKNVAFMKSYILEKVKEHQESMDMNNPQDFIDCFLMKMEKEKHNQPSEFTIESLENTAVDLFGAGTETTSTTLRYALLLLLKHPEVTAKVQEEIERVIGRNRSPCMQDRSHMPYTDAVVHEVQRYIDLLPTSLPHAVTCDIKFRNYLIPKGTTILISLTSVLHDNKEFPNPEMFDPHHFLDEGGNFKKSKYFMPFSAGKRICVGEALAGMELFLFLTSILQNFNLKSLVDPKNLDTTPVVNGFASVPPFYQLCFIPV
# CYP2C9 inhib = blockers of cytochrome P450 2C9 activity – biochemical, luminescence, ADME assay, primary screen; P11712; CYP2C9 Supersomes, luciferin-H conversion; inhibition, % at 5 µM; actives 20% (n = 96,000); AID 777, 2007;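 active = blocking of liver enzyme CYP2C9 beyond about 50% at 5 µM, limit read from the data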
# CYP2C19 act = human CYP2C19 activators, primary screen, biochemical, luminescence; 96,000 tested, under 10 active; AID 1025, 2008; Cytochrome P450 2C19 (Homo sapiens), P33261; activation factor at 5 µM; recombinant CYP2C19, luciferin-H EGE luminescence; stronger effect = higher value; 0 = fully inhibited enzyme, 1 = untreated enzyme;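 active = activation factor of at least 2 at 5 µM in the primary screen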;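 note: 0 = wells with 2.5 mM tranylcypromine and 1 = vehicle-only wells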
# CYP2C19 inh = blockers of cytochrome P450 2C19 activity – biochemical, luminescence, ADME assay, primary screen | actives 21% (n = 96,000) | CYP2C19 Supersomes, luciferin-H EGE luminescence, 30 min | inhibition, % at 5 µM;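 active = CYP2C19 inhibition above a set limit at 5 µM in the primary screen, cut at about 50% in these data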;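 note: plate controls were negative control wells for no effect and 2.5 mM tranylcypromine positive control for full effect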
# Numbers without * were called inactive; . = not tested or not shown. This is a sample that favours compounds with a hit; in the whole collection about 27% have one here.
SMILES,Cav3 T inh,CYP2C9 activ,CYP2C9 inhib,CYP2C19 act,CYP2C19 inh
CN(C)S(=O)(=O)c1ccc(-c2csnn2)s1,0.0033,1.5,-45.1,0.6,36.7
COC(=O)C1=C[C@@H](C(=O)OC)[C@@H]2C3=C(C(=O)[C@@]2(C)NC(=O)c2ccccc2)[C@H](c2ccccc2)[C@@H]2C(=O)NC(=O)[C@@H]2[C@@H]3C1,0.906,.,.,.,.
CCOc1ccc(NC(=O)CCSc2nc3c(c(CC)c2C#N)C(=O)CC(C)(C)C3)cc1,-0.914,0.1,90.1*,0.1,89.6*
O=C(Nc1ccc(N2CCOCC2)cc1)c1cc2ccccc2o1,-0.0218,0.9,14.9,0.9,14.9
CC(=O)Nc1ccc(S(=O)(=O)N2CCN(C)CC2)cc1,0.211,1.1,-12.5,0.9,6.1
CCCn1c(SCCc2ccccc2)nc2c1c(=O)[nH]c(=O)n2C,-0.587,0.4,58.6*,0.5,50.2*
O=C(Nc1cccc(Br)c1)c1ccn[nH]1,0.0699,1.1,-6.0,0.8,16.0
Cc1ccc(S(=O)(=O)N(C)Cc2nc(-c3ccc(Br)cc3)no2)cc1,0.555,1,-3.4,0.8,20.1
Cc1cc(C)n2nc(CC(=O)NC3CCCCCC3)nc2n1,0.793,1.2,-18.4,1.1,-14.4
COC(=O)C1=COC(C)C2CN3CCc4c([nH]c5cc(OC)c(OC)cc45)C3CC12 (centres undefined),-0.968,.,.,.,.
O=C1c2cccc3cccc(c23)C(=O)N1c1nncs1,-0.0644,1.1,-13.9,1,3.9
O=C(O)CC(=O)Nc1ccccc1C(=O)O,-1,1.2,-21.7,1,-2.9
c1ccc(-c2ccccc2OCCn2cncn2)cc1,0.0622,1.8,-79.6,0,96.9*
CCSC(=O)N(CC)CC(=O)Nc1c(CC)cccc1CC,-0.4,0.7,27.6,0.6,41.8
CCCC(=O)Nc1c2c(nn1-c1ccc(OC)cc1)CS(=O)(=O)C2,-6.05e-07,1,4.6,1.1,-9.9
Cc1ccc2cc(CN(C)C(=O)C3CCCO3)c(=O)[nH]c2c1 (centres undefined),-0.263,1,-4.4,1,0.6
CCOC(=O)c1c(C)[nH]c(C(=O)O)c1C,-0.0468,0.7,25.7,0.9,10.9
Cn1c(C(=O)Nc2ccccc2)cc2sccc21,-2.29,0.8,17.1,0.8,17.5
CCOc1cc2[nH]c(=S)n(CCC(=O)NCc3ccc(OC)cc3)c(=O)c2cc1OCC,.,0.3,73.2*,1,3.0
Nn1c(SCc2csc(-c3ccccc3)n2)nnc1-c1cccs1,0.0111,1,-2.8,0.9,11.4
O=C(c1ccc(CSc2nc3ccncc3[nH]2)cc1)N1CCN(c2cccc(Cl)c2)CC1,-1.27,.,.,.,.
COc1ccc(N(CC(=O)NCc2ccco2)S(C)(=O)=O)cc1Cl,0.254,1.2,-20.1,0.3,66.2*
CC(C)CCNC(=O)CCCOc1ccccc1,-0.0198,1.1,-12.1,0.5,54.3*
Cc1ccc(Cn2c(=N)n(CC(O)COc3ccccc3)c3ccccc32)cc1 (centres undefined),-2.53,0.9,13.5,0.5,53.1*
CC1=CC(C)(C)Nc2ccc(OC(=O)c3cccnc3)cc21,0.248,0.6,41.1,0.3,71.4*
SMILES,Cav3 T inh,CYP2C9 activ,CYP2C9 inhib,CYP2C19 act,CYP2C19 inh
COCCNC(=O)c1c[nH]c2ccc(S(=O)(=O)N3CCC4(CC3)OCCO4)cc2c1=O,0.0135,0.8,19.8,0.9,11.5
S=C(NCc1cccs1)Nc1cccc(Cl)c1,-1.13,0.9,6.4,0.4,61.6*
COC(=O)c1cc2oc(C)cc2n1CC(=O)N1CCCc2ccccc21,.,0.3,68.1*,0.3,67.1*
COc1cc(C(=O)N2CCC(N3CCCCCC3)CC2)cc(OC)c1OC,-0.706,.,.,.,.
Cc1c(N2C(=O)/C(=C/c3ccccc3)SC2=S)c(=O)n(-c2ccccc2)n1C,1.36,0.6,37.5,0.7,25.2
O=C(Nc1cc(C(F)(F)F)ccc1N1CCCCC1)c1cccc([N+](=O)[O-])c1,-0.781,0.4,56.0*,0.7,32.9
Cc1cc(C)cc(NC(=S)NCc2ccc3c(c2)OCO3)c1,-4.84*,.,.,.,.
CC(C)(C)NC(=O)CC(CC(=O)O)c1ccccc1 (centres undefined),0.767,1,-2.5,1,-4.0
COc1ccc(-c2nc(CS(=O)CC(=O)NCCC3=CCCCC3)c(C)o2)cc1 (centres undefined),-4.95,0.5,48.8,0.6,40.8
Cn1nc(C(F)(F)F)c(/C=N/OC(=O)c2ccccc2)c1SCc1ccc(Cl)cc1,-0.318,0.9,12.1,0.9,11.5
CCCC(=O)Nc1ccccc1NC(=O)C1CCCCC1,0.596,1,4.0,1,1.9
CCCCCCCC(=O)NC(Nc1ccc(S(N)(=O)=O)cc1)C(Cl)(Cl)Cl (centres undefined),-4.45,0.2,77.4*,0.9,14.7
COc1ccc(C(=O)Nc2cccc(C)c2)cc1,0.829,0.9,9.3,0.3,71.2*
O=C(CC(c1ccccc1)c1ccccc1O)NCCN1CCOCC1 (centres undefined),0.0608,0.5,45.7,0.5,54.3*
COc1ccc(C(O)Cc2nc3ccccc3n2C)cc1OC (centres undefined),0.71,.,.,.,.
CCOC(=O)c1c(-c2ccccc2)oc2ccc(O)c(CN3CCOCC3)c12,-3.78,0.5,48.5,0.4,56.3*
CCOC(=O)N1CCC(N2Cc3cccc(C(=O)NCc4ccccn4)c3C2=O)CC1,2.15,0.1,94.9*,0.3,73.9*
CCc1c(C#N)c(SCCC(=O)Nc2ccc(C)cc2)nc2c1C(=O)CC(C)(C)C2,-2.99,0,95.2*,0,95.8*
CC(C)(C)n1nnnc1C(c1cccnc1)N1CCN(C(=O)c2ccco2)CC1 (centres undefined),0.226,.,.,.,.
CC1=C(C(=O)OCc2ccc3c(c2)OCO3)C(c2ccccc2)NC(=O)N1 (centres undefined),-3.61,0.7,35.0,0.6,36.7
CCOC(=O)C1=C(C)Nc2nc3ccccc3n2C1c1ccccc1 (centres undefined),-0.297,0.8,16.2,0.9,7.9
CCOc1ccc(CCN2C(=O)C3C4C=CC(C4)C3C2=O)cc1OCC (centres undefined),0.0222,0.9,8.8,0.5,52.8*
N#C/C(=C/c1ccc(N2CCCCCC2)o1)c1ccc(F)cc1,-6.09*,.,.,.,.
COc1c2c(nc3occc13)C(CC=C(C)C)(OC)C(O)CC2 (centres undefined),0.73,.,.,.,.
CCc1ccc2nc(N3C(=O)C(O)=C(C(=O)c4ccco4)C3c3cccs3)sc2c1 (centres undefined),-4.25*,.,.,.,.
CCC(=O)Nc1cc(C(=O)OCC(=O)c2ccccc2Cl)ccc1C,0.243,2.1*,-108.7,0.7,26.7
CCOC(=O)Cn1nnnc1C(CC)N(Cc1cccs1)Cc1cc2ccc(OC)cc2[nH]c1=O (centres undefined),-3.7*,0.1,91.0*,0,95.7*
O=C(NCCCN1CCC(Cc2ccccc2)CC1)C1CC(=O)N(C2CCCCCC2)C1 (centres undefined),-0.00181,0.6,43.5,0.8,20.6
c1ccc2c(Cn3ccnc3)c[nH]c2c1,0.304,0.2,84.3*,0.1,86.0*
